Assay in all cases: NCI-60 one-dose screen, 48 h (100 = growth as untreated, 0 = no growth, -100 = all killed)
Common to all, as to conditions: 10 µM unless noted

Assay [1] deals with NCI-H23 lung.
Assay [2] has as its system NCI-H226 lung.
The test system of assay [3] is NCI-H322M lung.
Assay [4] has as its system HOP-62 NSCLC.
The subject of assay [5] is NCI-H460 lung.
The test system of assay [6] is HOP-92 NSCLC.
In assay [7] the test system is NCI-H522 lung.
The test system of assay [8] is A549/ATCC NSCLC.
Assay [9] has as its system 786-0 renal.
In assay [10] the test system is COLO 205 colon.

The panel holds about 83,000 compounds, 20% with a hit somewhere; the sample as a whole holds those more often.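 Growth was measured after 48 h exposure to one concentration of compound in 96-well plates. Values under 10 count as active.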 Values without a mark were called inactive. Calls of active or inactive are those of the source.

Regarding `C=CCn1c(O)c(N=Nc2nc(-c3cc4ccccc4oc3=O)cs2)c2ccccc21`, the growth was 35.4% in [1]; 74.2% in assay [2]; 101% in [3]; 80.8% in [4]; 18.3% in assay [5]; 85% in assay [6]. Also, the growth in assay [7] is 58.3%; in [8] it was 24.7%; in assay [9] it was 47.3%; in assay [10], 18.1%.

As to `COc1nc(N)ncc1-c1ccc2ncnc(N3CCc4cc(F)c(Cl)cc43)c2c1`, the growth was 34.2% in [1]; -40.3% (active) in [2]; 3.86% (active) in assay [3]; -54.4% (active) in [4]; -21.5% (active) in assay [5]; -23.8% (active) in [6]. The growth in assay [7] is 41.1%; in [8], 3.34% (active); in assay [9], -74.9% (active); in assay [10] it was -55.5% (active).

For `CC(Nc1ncnc2ccc(-c3ccc4oc(N)nc4c3)cc12)c1ccccc1` (stereo not given), the growth was 16.4% in assay [1]; -10.2% (active) in assay [2]; -24.9% (active) in assay [3]; -53.1% (active) in assay [4]; 3.34% (active) in assay [5]; -45.9% (active) in assay [6]. For the same molecule, the growth in [7] is 18.4%; in assay [8], 13.3%; in assay [9], -48.2% (active); in assay [10] it was 14%.

As to `COc1cc(C2CC(c3ccc(F)cc3)=Nc3c(N)nc(N)nc3N2)ccc1Oc1nc(Nc2ccc(F)cc2)nc(N(C)C)n1` (stereo not given), the growth in assay [1] is 70%; in assay [2], 85.8%; in [3], 105%; in assay [4] it was 86.3%; in [5], 10.1%; in assay [6], 36.8%. Also, the growth in assay [7] is 60.6%; in [8] it was 58.5%; in assay [9] it was 43.9%; in assay [10], 56.2%.

Consider `CS(=O)(=O)Nc1cccc(-n2cnc3cc(-c4ccc(O)cc4)ccc32)c1`, for which the growth is 35.3% in [1]; 33% in assay [2]; 53.1% in assay [3]; 32.1% in assay [4]; 20.3% in [5]; 96.8% in assay [6]. The growth in assay [7] was 25%; in [8], 53.7%; in assay [9] it was 44.7%; in [10], 31.5%.

As for `O=C(CSc1nnc(-c2ccc(-c3nc4ccccc4[nH]3)cc2)o1)Nc1ccc(Br)cc1`, the growth in [1] was 1.35% (active); in assay [2], 74.4%; in [3], 36.8%; in assay [4], 3.07% (active); in assay [5] it was -55.2% (active); in assay [6], 9.82% (active). The growth is 12.8% in [7], 0.989% (active) in assay [8], -40.9% (active) in [9] and 51.7% in assay [10].

For the molecule `Cc1cc(Cl)ccc1NC(=O)Nc1ccc(-c2ccc3c(c2)NC(=O)/C3=C\c2ccc[nH]2)cc1`, the growth in assay [1] was 74.4%; in assay [2] it was 107%; in [3], 98.6%; in assay [4] it was 99.6%; in [5], 66.8%; in assay [6] it was 115%. Moreover, the growth in [7] is 103%; in assay [8], 105%; in assay [9], 105%; in [10] it was 130%.

`Nc1nnc(-c2cncc(Br)c2)c(-c2c[nH]c3ccc(Br)cc23)n1`: the growth in assay [1] was 70.7%; in [2], 76.5%; in [3], 78.2%; in assay [4], 72.7%; in [5], 39.6%; in assay [6], 83.3%. Moreover, the growth in assay [7] is 17.9%; in assay [8], 49.2%; in assay [9], 55.5%; in [10] it was 51.3%.

`Cc1ccc(NC(=O)N/N=C/c2c[nH]c3ccccc23)c(C)c1`: the growth in assay [1] was 12.6%; in [2], 12.6%; in assay [3], 42%; in [4], 34.4%; in [5] it was 5.78% (active); in assay [6], 16.3%. For the same molecule, the growth in assay [7] is -36.8% (active); in [8], 14.9%; in [9], -18.4% (active); in assay [10], -51.5% (active).

`Fc1ccccc1CNc1nc(SCCN2CCOCC2)nc2c1cnn2CC(Cl)c1ccc(Br)cc1` (stereo not given): the growth in assay [1] is 45.1%; in [2] it was 31.8%; in assay [3], 75.2%; in assay [4], 40%; in assay [5], 17%; in [6] it was 26%. The growth is 58.1% in [7], 27.7% in assay [8], 8.8% (active) in assay [9] and -9.47% (active) in [10].

For the molecule `CC(=O)c1c2c(c3ccc4c5ccccc5ccc4n13)C(=O)c1ccccc1C2=O`, the growth was 68.4% in assay [1]; 54.8% in [2]; 92.9% in assay [3]; 70.7% in assay [4]; 28% in [5]; 94.9% in assay [6]. Further, the growth in [7] is 91.9%; in assay [8], 84.1%; in assay [9], 78.5%; in assay [10] it was 99.8%.

On to `COc1ccc2[nH]c(=O)cc(-n3ncc(C(=O)/C=C/c4cc(OC)c(OC)c(OC)c4)c3C)c2c1`, for which the growth is -45.1% (active) in assay [1]; -21.7% (active) in assay [2]; 5.89% (active) in assay [3]; 0.688% (active) in [4]; -30.4% (active) in [5]; 44.2% in assay [6]. In addition, the growth is -81.1% (active) in assay [7], 8.31% (active) in assay [8], -15% (active) in assay [9] and -92.5% (active) in assay [10].

The values are drawn from PubChem BioAssay (NCI).
